Compound activity deposited in PubChem by National Center for Advancing Translational Sciences (NCATS).
D1 antag = blocks dopamine activation of the human D1 receptor | activity change, negative = inhibition, % at 10 µM | HEK293 TREx D1 cells, calcium flux, dopamine EC80; stronger effect = lower value | AID 504652 | 360,000 compounds, 3.2% hits; in the data active means activity change below about -30%
Target sequence (P21728 whole entry, looked up): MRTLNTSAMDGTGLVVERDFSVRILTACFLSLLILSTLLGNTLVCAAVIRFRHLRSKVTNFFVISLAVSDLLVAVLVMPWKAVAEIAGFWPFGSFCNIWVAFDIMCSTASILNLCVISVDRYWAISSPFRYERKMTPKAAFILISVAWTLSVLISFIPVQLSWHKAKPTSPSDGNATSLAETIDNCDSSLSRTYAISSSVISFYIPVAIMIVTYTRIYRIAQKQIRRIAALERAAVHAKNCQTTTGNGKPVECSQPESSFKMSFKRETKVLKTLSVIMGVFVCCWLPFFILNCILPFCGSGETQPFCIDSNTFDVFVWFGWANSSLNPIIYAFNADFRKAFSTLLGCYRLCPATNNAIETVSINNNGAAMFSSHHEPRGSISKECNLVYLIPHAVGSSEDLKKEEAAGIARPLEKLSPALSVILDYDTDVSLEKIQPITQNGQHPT
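After overnight tetracycline induction at 30 C, force-coupled D1 HEK293 cells took up a no-wash calcium dye at room temperature. Compounds were added and monitored 180 s, and the response to EC80 dopamine was then recorded.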
TRHR ag = TRH receptor (human) agonism; P34981; TRHR cells, calcium flux fluo-8, FDSS agonist mode; activation, % at 2 µM; 360,000 compounds, 0.18% hits; AID 493084
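Fluo-8-loaded TRHR cells; 10 s baseline, compound added, kinetic Ca2+ fluorescence read 1/s, agonist mode.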
D1 potentiator = potentiators of human D1 dopamine receptor. HEK293 TREx D1 cells, calcium flux, dopamine EC20 potentiation. potentiation, % at 10 µM. 360,000 compounds, 0.036% hits; in the data active means potentiation above about 30%
TRHR enhancer = allosteric enhancers of human TRH receptor; AID 493056; enhancement, % at 2 µM; P34981; 360,000 compounds, 0.66% hits; TRHR cells, fluo-8 calcium fluorescence, EC20 TRH enhancement; in the data active means enhancement above about 30%
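Enhancer read-out: after compound pinning and an initial kinetic agonist-mode read, an EC20 of TRH (10 nM final) was injected and fluo-8 calcium signal (Ex 480/Em 530) followed at 1 s/cycle for 100 cycles in TRHR-expressing cells.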
D1 agonist = activates the human D1 dopamine receptor | 360,000 compounds, 1% hits | P21728 | AID 504660 | HEK293 T-REx D1 cells, calcium flux, agonist mode | activation, % at 2 µM
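Agonism was scored from calcium flux recorded over 180 s (1 read/s) after pintool compound addition, following a 10-cycle baseline. Cells were inducible force-coupled HEK293 TREx D1, plated overnight at 30 C and loaded with no-wash calcium dye.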
Each line names hits and unclear results; the compound was inactive in the other large screens. A selection: hits, their analogues and other compounds. The true share with any hit is near 4.6%. Unless noted, no stated cut-off is given here; in the data, active means activation above about 30%; inactive means the rest.

Cc1nc2ccccc2c(=O)n1-c1cccc(C(F)(F)F)c1	none
Cc1ccc(-c2nc(N3CCOCC3)s[n+]2-c2ccccc2)cc1	TRHR enhancer 31
COc1cccc(CNCCc2ccc(F)cc2)c1	none
Cc1ccc2c(c1)C1CN(C)CCC1N2C(=O)Nc1cccc(Cl)c1 (stereo not drawn)	D1 antag -96
Cc1ccccc1-c1nc(CN2C(=O)CN=C(c3ccccc3)c3ccccc32)c(C)o1	none
CC(C)CNc1c2c(nc3ccccc13)CCC2	none
O=S(=O)(NC1CCCCC1)OCC(Cl)(Cl)Cl	D1 antag -34
Cc1ccc(Cn2cccc(C(=O)Nc3cc(C)on3)c2=O)cc1	none (no result: D1 antag)
CC(C)[C@@]1(NC(=O)[C@@H]2C[C@@H]3c4cccc5[nH]cc(c45)C[C@H]3N(C)C2)O[C@@]2(O)[C@@H]3CCCN3C(=O)[C@H](Cc3ccccc3)N2C1=O	D1 antag -68
CCCCCSc1cc(OC)c(CCN)cc1OC	D1 agonist 30.9
C/C(=C\c1ccc(N(C)C)cc1)[N+](=O)[O-]	none
Cc1ccc(OCC(=O)N2CCN(CCc3ccncc3)CC2)cc1C	none
O=C(COc1ccccc1F)N1CCN(Cc2cc(=O)n3nc(-c4ccccc4Cl)sc3n2)CC1	none
CN(Cc1ccccc1)C(=O)CN1CCCC1=O	none
COc1ccc2[nH]c(C)c(CCNCc3cccnc3)c2c1	D1 agonist 34
Cc1ccc(CNCCc2ccccc2F)cc1	none
Cc1ccccc1-n1nc(C)c2c1NC(=O)CSC2c1ccccc1C(F)(F)F (stereo not drawn)	none
CC(Cc1ccccc1)NC(N)=O (stereo not drawn)	none
CN1C(=O)C(=Cc2ccc(N3CCOCC3)o2)C(=O)N(C)C1=S	none
CN1CCN(c2ccc([N+](=O)[O-])c3no[n+]([O-])c23)CC1	D1 antag -38, D1 agonist 33
Cc1ccccc1-n1c(/C=C/c2c(C)[nH]c3ccccc23)nc2ccccc2c1=O	none
Cc1cccc(C)c1OC(=O)Cc1ccccc1	D1 potentiator 33.0
CC(C)(C)N1C(=O)NC(=O)/C(=C\c2ccc3c(c2)CCN3CCCCl)C1=O	D1 antag -32
C/C(=N\N1CCCCCC1)c1c(O)n(-c2ccc(C)cc2)c(=O)[nH]c1=O	D1 antag -40
Cc1sc2ccccc2c1CC1=NCCN1	D1 antag -47
COc1ccccc1CC1/C(=N/O)C2CCN1CC2 (stereo not drawn)	D1 antag -69
Cc1ccc2[nH]c(C)c(CCNCc3ccco3)c2c1	none
CCCCCn1c(N)c(C(=O)NCCN2CCOCC2)c2nc3ccccc3nc21	none
O=C(Nc1ccc2c(c1)OCO2)c1cccn(Cc2ccccc2)c1=O	none (no result: D1 antag)
CC(=O)O[C@H]1C[C@@H]2CC[C@@H]3[C@H](CC[C@]4(C)C(=O)CC[C@@H]34)[C@@]2(C)C[C@@H]1OC(C)=O	D1 antag -41
O=C(O)c1cc[c]([Hg][Cl])cc1	none
O=C(c1ccc(N2CC3CC(C2)c2cccc(=O)n2C3)c([N+](=O)[O-])c1)N1CCCCC1 (stereo not drawn)	D1 antag -53.1
CN1CCN(c2cc([N+](=O)[O-])ccc2Cl)CC1	D1 antag -51
O=C1CC(c2c(F)cccc2Cl)c2c(c3ccccc3oc2=O)O1 (stereo not drawn)	none
CN1CC(C(=O)c2cccc(C(F)(F)F)c2)C(c2ccc(Cl)cc2)C1 (stereo not drawn)	D1 agonist 31
CCC(=O)Nc1ccccc1	none
O=c1c2ccccc2nc(/C=C/c2ccccc2F)n1-c1cccc(O)c1	none
CN1/C(=C\C=C2C(=O)NC(=O)NC2=O)C(C)(C)c2ccccc21	TRHR ag 101, D1 agonist 107
FC(F)(F)c1cccc(N2CCNCC2)c1	D1 antag -31.9
CCN(CC)S(=O)(=O)c1ccc(C)c(NCC(=O)Nc2ccc(C#N)c(Cl)c2)c1	D1 antag -37
C=Cc1ccc(Cn2c(C)c(CNCCc3cc(OC)ccc3OC)c(C(=O)O)c2C)cc1	none
CCN(CC)CCO	none (no result: D1 antag)
Oc1cc2c(cc1O)[C@H]1c3ccccc3CN[C@@H]1CC2	D1 antag -87, D1 agonist 67
